# According to ChEMBL document CHEMBL1961873, “Compounds: GSK PKIS; Assays: Nanosyn kinase panel” (2012):
# Experiments:
# [1] = target: T1, Muscle, skeletal receptor tyrosine-protein kinase (Homo sapiens) (UniProt O15146); details: at 1 µM;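 further: reported value is the mean percent inhibition of MuSK kinase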
# T1 sequence (whole entry): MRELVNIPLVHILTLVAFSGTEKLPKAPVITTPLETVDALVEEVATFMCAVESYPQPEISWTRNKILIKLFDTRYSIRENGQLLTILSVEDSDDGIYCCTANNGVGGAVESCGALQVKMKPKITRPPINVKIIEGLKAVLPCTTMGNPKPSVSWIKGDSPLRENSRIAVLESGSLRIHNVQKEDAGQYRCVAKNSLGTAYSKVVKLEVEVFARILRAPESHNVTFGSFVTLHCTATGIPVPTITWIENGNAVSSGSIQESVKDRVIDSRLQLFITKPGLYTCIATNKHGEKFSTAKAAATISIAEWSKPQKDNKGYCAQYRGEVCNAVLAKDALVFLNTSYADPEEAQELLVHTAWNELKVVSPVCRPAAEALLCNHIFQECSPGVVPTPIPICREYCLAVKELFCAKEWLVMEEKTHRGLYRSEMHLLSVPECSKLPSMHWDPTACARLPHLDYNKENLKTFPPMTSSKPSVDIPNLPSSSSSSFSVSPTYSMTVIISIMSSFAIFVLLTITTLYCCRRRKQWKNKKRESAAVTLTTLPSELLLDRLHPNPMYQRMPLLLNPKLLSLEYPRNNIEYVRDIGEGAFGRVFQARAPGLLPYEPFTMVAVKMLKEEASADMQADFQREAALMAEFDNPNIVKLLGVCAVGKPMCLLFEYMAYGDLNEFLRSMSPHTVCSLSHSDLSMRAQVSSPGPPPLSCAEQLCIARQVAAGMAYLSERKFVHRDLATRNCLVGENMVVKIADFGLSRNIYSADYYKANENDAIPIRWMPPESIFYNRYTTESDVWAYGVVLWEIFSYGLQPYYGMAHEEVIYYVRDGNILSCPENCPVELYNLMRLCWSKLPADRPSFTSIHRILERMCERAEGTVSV
# [2] = target: Platelet-derived growth factor receptor alpha (Homo sapiens) (UniProt P16234); details: at 0.1 µM
# Sequence of Platelet-derived growth factor receptor alpha (Homo sapiens) (P16234 whole entry): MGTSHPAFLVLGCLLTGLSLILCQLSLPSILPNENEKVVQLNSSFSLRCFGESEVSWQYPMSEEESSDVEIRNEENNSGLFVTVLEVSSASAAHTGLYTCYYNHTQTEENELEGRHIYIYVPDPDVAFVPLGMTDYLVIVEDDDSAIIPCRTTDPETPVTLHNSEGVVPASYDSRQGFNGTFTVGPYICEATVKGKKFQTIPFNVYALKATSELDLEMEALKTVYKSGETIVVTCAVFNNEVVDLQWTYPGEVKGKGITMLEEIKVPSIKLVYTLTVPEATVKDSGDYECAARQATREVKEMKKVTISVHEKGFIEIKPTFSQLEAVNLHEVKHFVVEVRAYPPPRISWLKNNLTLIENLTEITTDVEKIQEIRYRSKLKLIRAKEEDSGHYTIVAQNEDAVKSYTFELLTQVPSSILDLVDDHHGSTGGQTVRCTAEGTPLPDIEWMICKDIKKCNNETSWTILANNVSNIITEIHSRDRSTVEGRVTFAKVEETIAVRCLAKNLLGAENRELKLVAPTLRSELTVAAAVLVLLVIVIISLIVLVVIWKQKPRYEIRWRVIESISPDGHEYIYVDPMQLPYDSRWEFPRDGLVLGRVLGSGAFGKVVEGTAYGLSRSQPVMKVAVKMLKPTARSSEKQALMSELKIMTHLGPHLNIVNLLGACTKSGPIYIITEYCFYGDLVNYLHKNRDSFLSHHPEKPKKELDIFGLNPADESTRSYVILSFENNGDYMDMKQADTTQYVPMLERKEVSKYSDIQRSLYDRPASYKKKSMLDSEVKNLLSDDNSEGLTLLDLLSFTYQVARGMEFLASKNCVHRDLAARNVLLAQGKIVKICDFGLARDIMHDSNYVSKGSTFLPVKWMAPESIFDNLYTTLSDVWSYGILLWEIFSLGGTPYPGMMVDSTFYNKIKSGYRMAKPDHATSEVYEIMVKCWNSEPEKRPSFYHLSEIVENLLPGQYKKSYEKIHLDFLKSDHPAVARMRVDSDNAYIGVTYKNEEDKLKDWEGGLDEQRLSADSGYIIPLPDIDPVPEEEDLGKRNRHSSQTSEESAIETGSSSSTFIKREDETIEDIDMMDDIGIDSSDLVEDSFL
# [3] = target: Platelet-derived growth factor receptor alpha (Homo sapiens) (UniProt P16234); details: at 1 µM
# [4] = test system: Platelet-derived growth factor receptor alpha (Homo sapiens), P16234 [D842V]; details: at 0.1 µM
# Sequence of Platelet-derived growth factor receptor alpha (Homo sapiens), P16234 [D842V] (P16234 whole entry D842V): as the sequence (P16234 whole entry) above, with D842V counted along it
# [5] = test system: Platelet-derived growth factor receptor alpha (Homo sapiens), P16234 [D842V]; details: at 1 µM
# [6] = test system: Platelet-derived growth factor receptor alpha (Homo sapiens), P16234 [T674I]; details: at 0.1 µM
# [7] = test system: Platelet-derived growth factor receptor alpha (Homo sapiens), P16234 [T674I]; details: at 1 µM
# [8] = test system: Platelet-derived growth factor receptor alpha (Homo sapiens), P16234 [V561D]; details: at 0.1 µM
# Sequence of Platelet-derived growth factor receptor alpha (Homo sapiens), P16234 [V561D] (P16234 whole entry V561D): as the sequence (P16234 whole entry) above, with V561D counted along it
# [9] = test system: Platelet-derived growth factor receptor alpha (Homo sapiens), P16234 [V561D]; details: at 1 µM
# [10] = target: Platelet-derived growth factor receptor beta (Homo sapiens) (UniProt P09619); details: at 0.1 µM
# [11] = target: Platelet-derived growth factor receptor beta (Homo sapiens) (UniProt P09619); details: at 1 µM
# [12] = target: Tyrosine-protein kinase FRK (Homo sapiens) (UniProt P42685); details: at 0.1 µM
# Sequence of Tyrosine-protein kinase FRK (Homo sapiens) (P42685 whole entry): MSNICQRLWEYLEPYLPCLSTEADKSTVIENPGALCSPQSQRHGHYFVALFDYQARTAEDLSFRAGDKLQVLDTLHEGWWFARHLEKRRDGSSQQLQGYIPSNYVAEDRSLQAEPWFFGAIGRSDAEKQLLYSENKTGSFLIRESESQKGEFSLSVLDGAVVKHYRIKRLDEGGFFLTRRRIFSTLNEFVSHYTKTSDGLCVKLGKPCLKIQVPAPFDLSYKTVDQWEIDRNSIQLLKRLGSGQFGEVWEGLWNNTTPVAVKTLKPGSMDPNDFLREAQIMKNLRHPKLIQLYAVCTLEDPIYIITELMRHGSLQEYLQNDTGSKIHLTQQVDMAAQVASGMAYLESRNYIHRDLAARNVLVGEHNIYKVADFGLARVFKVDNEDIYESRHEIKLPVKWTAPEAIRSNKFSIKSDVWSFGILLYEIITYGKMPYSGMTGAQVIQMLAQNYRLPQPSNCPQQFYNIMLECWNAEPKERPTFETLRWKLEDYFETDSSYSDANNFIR
# [13] = target: Tyrosine-protein kinase FRK (Homo sapiens) (UniProt P42685); details: at 1 µM
# [14] = target: Protein-tyrosine kinase 2-beta (Homo sapiens) (UniProt Q14289); details: at 0.1 µM
# [15] = target: Protein-tyrosine kinase 2-beta (Homo sapiens) (UniProt Q14289); details: at 1 µM
# [16] = target: Proto-oncogene tyrosine-protein kinase receptor Ret (Homo sapiens) (UniProt P07949); details: at 0.1 µM
# [17] = target: Proto-oncogene tyrosine-protein kinase receptor Ret (Homo sapiens) (UniProt P07949); details: at 1 µM
# [18] = test system: Proto-oncogene tyrosine-protein kinase receptor Ret (Homo sapiens), P07949 [V804L]; details: at 0.1 µM
# [19] = test system: Proto-oncogene tyrosine-protein kinase receptor Ret (Homo sapiens), P07949 [V804L]; details: at 1 µM
# [20] = test system: Proto-oncogene tyrosine-protein kinase receptor Ret (Homo sapiens), P07949 [Y791F]; details: at 0.1 µM
# Sequence of Proto-oncogene tyrosine-protein kinase receptor Ret (Homo sapiens), P07949 [Y791F] (P07949 whole entry Y791F): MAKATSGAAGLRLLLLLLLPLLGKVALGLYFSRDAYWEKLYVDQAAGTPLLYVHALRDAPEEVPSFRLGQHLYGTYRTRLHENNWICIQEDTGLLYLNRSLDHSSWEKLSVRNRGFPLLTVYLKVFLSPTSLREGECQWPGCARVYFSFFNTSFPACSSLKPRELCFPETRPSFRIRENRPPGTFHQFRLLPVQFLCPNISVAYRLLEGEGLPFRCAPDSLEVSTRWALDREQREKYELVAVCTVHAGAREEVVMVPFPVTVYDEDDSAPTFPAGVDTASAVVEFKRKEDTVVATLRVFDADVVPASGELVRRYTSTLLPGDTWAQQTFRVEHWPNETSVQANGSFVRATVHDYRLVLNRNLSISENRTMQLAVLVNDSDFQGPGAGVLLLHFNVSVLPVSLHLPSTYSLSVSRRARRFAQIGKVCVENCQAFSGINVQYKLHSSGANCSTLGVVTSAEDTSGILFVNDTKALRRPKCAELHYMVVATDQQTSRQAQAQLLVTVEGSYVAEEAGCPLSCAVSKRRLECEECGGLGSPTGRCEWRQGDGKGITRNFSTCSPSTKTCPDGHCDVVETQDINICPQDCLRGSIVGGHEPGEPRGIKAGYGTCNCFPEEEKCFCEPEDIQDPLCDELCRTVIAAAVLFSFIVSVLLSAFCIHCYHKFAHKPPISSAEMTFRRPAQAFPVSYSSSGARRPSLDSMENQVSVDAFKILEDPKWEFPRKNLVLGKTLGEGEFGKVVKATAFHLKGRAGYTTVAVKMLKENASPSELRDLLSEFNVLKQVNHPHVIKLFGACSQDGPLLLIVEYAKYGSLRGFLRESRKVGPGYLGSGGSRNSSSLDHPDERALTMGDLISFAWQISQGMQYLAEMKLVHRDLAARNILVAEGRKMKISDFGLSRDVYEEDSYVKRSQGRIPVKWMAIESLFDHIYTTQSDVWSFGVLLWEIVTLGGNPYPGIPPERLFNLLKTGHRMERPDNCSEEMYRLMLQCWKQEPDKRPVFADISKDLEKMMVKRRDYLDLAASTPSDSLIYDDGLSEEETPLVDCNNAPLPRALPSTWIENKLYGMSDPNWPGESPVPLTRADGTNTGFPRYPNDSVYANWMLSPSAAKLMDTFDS
smiles,measurement,setting,value
COc1cc(Nc2nccc(Nc3ccc4c(C)n[nH]c4c3)n2)cc(OC)c1OC,inhibition,[1],72.5%
same,inhibition,[2],76%
same,inhibition,[3],91.6%
same,inhibition,[4],50%
same,inhibition,[5],90.2%
same,inhibition,[6],11.4%
same,inhibition,[7],59%
same,inhibition,[8],71.4%
same,inhibition,[9],96.5%
same,inhibition,[10],74.4%
same,inhibition,[11],87.5%
same,inhibition,[12],1.94%
same,inhibition,[13],11.5%
same,inhibition,[14],25.2%
same,inhibition,[15],84.3%
same,inhibition,[16],51.1%
same,inhibition,[17],84%
same,inhibition,[18],25.3%
same,inhibition,[19],68.7%
same,inhibition,[20],57.5%
Cc1ccc(O)cc1Nc1ccnc2cc(-c3ccccn3)ccc12,inhibition,[1],5.77%
same,inhibition,[2],67.2%
same,inhibition,[3],89.5%
same,inhibition,[4],81.4%
same,inhibition,[5],96.2%
same,inhibition,[6],7.02%
same,inhibition,[7],6.98%
same,inhibition,[8],70.4%
same,inhibition,[9],105%
same,inhibition,[10],53.4%
same,inhibition,[11],87%
same,inhibition,[12],18.9%
same,inhibition,[13],68.2%
same,inhibition,[14],10.1%
same,inhibition,[15],17.6%
same,inhibition,[16],84.2%
same,inhibition,[17],89.8%
same,inhibition,[18],4.72%
same,inhibition,[19],3.44%
same,inhibition,[20],92.3%
CNC(=O)c1cc(-c2ccc(F)cc2)cc(-c2ccc(S(=O)(=O)N3CCCC3)cc2)c1N,inhibition,[1],0.83%
same,inhibition,[2],3.69%
same,inhibition,[3],7.98%
same,inhibition,[4],2.05%
same,inhibition,[5],1.76%
same,inhibition,[6],2.94%
same,inhibition,[7],2.93%
same,inhibition,[8],3.32%
same,inhibition,[9],2.29%
same,inhibition,[10],3.45%
same,inhibition,[11],6.26%
same,inhibition,[12],2.42%
same,inhibition,[13],2.21%
same,inhibition,[14],2.65%
same,inhibition,[15],7.64%
same,inhibition,[16],2.88%
same,inhibition,[17],2.96%
same,inhibition,[18],2.49%
same,inhibition,[19],5.41%
same,inhibition,[20],3.21%
COc1cccc(-n2ncc3c(N/N=C/c4ccc(F)cc4)ncnc32)c1,inhibition,[1],9.49%
same,inhibition,[2],15.8%
same,inhibition,[3],42.1%
same,inhibition,[4],9.48%
same,inhibition,[5],45.4%
same,inhibition,[6],9.07%
same,inhibition,[7],29.6%
same,inhibition,[8],8.4%
same,inhibition,[9],37.1%
same,inhibition,[10],12.8%
same,inhibition,[11],45.3%
same,inhibition,[12],4.95%
same,inhibition,[13],1.58%
same,inhibition,[14],8.88%
same,inhibition,[15],13.6%
same,inhibition,[16],5.24%
same,inhibition,[17],14.9%
same,inhibition,[18],2.47%
same,inhibition,[19],7.65%
same,inhibition,[20],1.26%
CN1CCC(n2cnc(-c3ccc(F)cc3)c2-c2ccnc(N)n2)CC1,inhibition,[1],3.89%
same,inhibition,[2],6.86%
same,inhibition,[3],25.6%
same,inhibition,[4],3.56%
same,inhibition,[5],17.9%
same,inhibition,[6],4.48%
same,inhibition,[7],5.18%
same,inhibition,[8],4.45%
same,inhibition,[9],16.9%
same,inhibition,[10],4.26%
same,inhibition,[11],29.6%
same,inhibition,[12],0.15%
same,inhibition,[13],1.13%
same,inhibition,[14],-2.24%
same,inhibition,[15],6.37%
same,inhibition,[16],5.6%
same,inhibition,[17],18.7%
same,inhibition,[18],1.63%
same,inhibition,[19],13.3%
same,inhibition,[20],4.75%
COC(=O)c1sc(-n2cnc3cc(OC)c(OC)cc32)cc1OCc1ccccc1C(F)(F)F,inhibition,[1],48.1%
same,inhibition,[2],26.1%
same,inhibition,[3],66.3%
same,inhibition,[4],18%
same,inhibition,[5],66.5%
same,inhibition,[6],9.67%
same,inhibition,[7],44.6%
same,inhibition,[8],22.2%
same,inhibition,[9],70.6%
same,inhibition,[10],14.9%
same,inhibition,[11],54.9%
same,inhibition,[12],2.68%
same,inhibition,[13],2.31%
same,inhibition,[14],11.6%
same,inhibition,[15],10.7%
same,inhibition,[16],24.8%
same,inhibition,[17],64.5%
same,inhibition,[18],9.09%
same,inhibition,[19],27.8%
same,inhibition,[20],25.1%
